The values below come from PubChem BioAssay AID743398 (Broad Institute, 2014).

About 3,600 (1.2%) of roughly 300,000 compounds were called active. Cut-off read from the data, not from the text of the source: active = activation above about 30% (passing the limit was not always enough); inconclusive = no clear call, values can overlap the other calls. Many of the other results were omitted from the sample, so actives are more common in it than they were.

The nature of this assay: activation of beta-catenin signaling reporter – cell-based, plate reader, single point, primary screen (AID 743398).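 Note: 0% = neutral control wells and 100% = positive control wells.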 The conditions noted are these: Wnt/beta-catenin reporter cell assay, activator, at 9.35 µM, stronger effect = higher value.
In the case of `COC(=O)c1c(NC(C)=O)sc(C(=O)Nc2ccccc2OC)c1C`, the activation is -1.17% (inactive).
Turning to `O=C(CCCN1C(=O)C(c2ccccc2)Oc2cccnc21)Nc1ccccc1Br` (centres undefined), the activation is -1.84% (inactive).
Then `Cc1ccc(Nc2nc(-c3ccc(O)cc3O)cs2)nc1`, with 59.5% (active); and `Nc1nc2c(ncn2[C@@H]2O[C@H](C(=O)N[C@H](Cc3ccccc3)C(=O)NCC3CCCCC3)[C@@H](O)[C@H]2O)c(=O)[nH]1`, with -6.28% (inactive).
The same measure for `CCOC(=O)c1ccc(-c2ccc3ncnc(N(C)Cc4sccc4C)c3c2)o1`: 7.57% (inactive); for `CCOC(=O)c1cc2c(nc1NC(=S)Nc1ccccc1)CC(C)(CC)OC2` (centres undefined): 9.37% (inactive); for `CCCCCn1nnnc1-c1nc2cc3ccccc3cc2[nH]c1=O`: -1.88% (inactive).
Then `Cc1ccc(NC(=O)N2c3ccccc3SC2c2ccco2)c(C)c1` (centres undefined), with 4.58% (inactive); and `COc1cc(/C=N/N2CCN(c3ccccc3)CC2)ccc1OC(C)=O`, with 3.52% (inactive); and `C=CCc1cccc2cc(C(=O)Nc3ccc(NC(C)=O)cc3)c(=O)oc12`, with 39.5% (active).
As to `Cc1ccc(C(=O)NNc2ncnc3ccccc23)cc1`, the activation was 42.9% (active).
The same measure for `CN(C)c1ccc(CSc2ccccc2)cc1`: 2.13% (inactive).
Then `Cc1ccc(OCC(=O)Nc2nnc(-c3ccco3)s2)cc1`, with -0.584% (inactive); and `Cc1ccc(OCC(=O)Nn2cnc3ccccc32)cc1`, with -2.76% (inactive); and `COc1ccc(OCCC(=O)c2ccc(OC)cc2)cc1`, with -1.86% (inactive).
For `Cc1ccc2nc(N3CCN(C(=O)c4ccco4)CC3)sc2c1`, the activation is 40% (active).
Then `CS(=O)(=O)/C(C#N)=C/c1cccn1S(=O)(=O)c1ccc([N+](=O)[O-])cc1`, with -1.05% (inactive).
The same measure for `Cc1cccc(-c2cnc(C(O)c3ccc4ccccc4c3)[nH]2)c1` (centres undefined): -0.607% (inactive).
Then `CCc1nc2c(OCCOc3ccccc3)cccn2c1N(C)C(=O)c1cccs1`, with -2.69% (inactive); and `Clc1ccc(-c2csc(-c3ccncc3)n2)cc1`, with 6.51% (inactive).
Turning to `CCC(=O)Nc1ccc2nn(-c3ccc(F)cc3)nc2c1`, the activation is 51% (active).
Take `CCN1CCCC1CNC(=O)c1ccc2c(c1)NC(=O)/C(=C\c1ccccc1F)S2` (centres undefined): the activation was -0.637% (inactive).
For `COc1ccc(CN2C(=O)C(C)S/C2=N/N=C/c2ccco2)cc1` (centres undefined), the activation was 39.6% (active).
The same measure for `CC(C)(C)S(=O)N1Cc2cc(C(=O)NCCCN3CCOCC3)nc(-c3cccc(-c4cc5ccccc5o4)c3)c2[C@H]1CCO` (some centres undefined): -3.72% (inactive); for `Cc1ccc(S(=O)(=O)N(CCc2ccccc2)c2ccc3c(c2)C2CC3CCN2C(=O)OCc2ccccc2)cc1` (centres undefined): -4.45% (inactive); for `C[C@@H]1CN([C@@H](C)CO)C(=O)CCCn2nncc2CO[C@@H]1CN(C)S(=O)(=O)c1ccc(-c2ccccc2)cc1`: -3.45% (inactive).
Then `CCOc1cc(/C=C2/C(=N)N3OC(C)=CC3=NC2=O)ccc1OC`, with 39.2% (active); and `CCOc1ccc2nc(NC(=O)c3cc([N+](=O)[O-])ccc3N3CCOCC3)sc2c1`, with -0.111% (inactive); and `CCOc1cc(/C=C2\C(=N)N3N=C(C)SC3=NC2=O)ccc1OCCOc1ccccc1`, with 0.097% (inactive).
Turning to `O=C(c1ccc(CS(=O)Cc2ccccc2Cl)o1)N1CCN(c2ccccc2)CC1` (centres undefined), the activation was -4.44% (inactive).
For the compound `COc1ccc(Cl)cc1S(=O)(=O)N1CCC(O)(c2ccc(Cl)cc2)CC1`, the activation was 61.9% (active).
The same measure for `COC(=O)[C@]12CCCCC=C1N(Cc1ccccc1)C(=O)[C@H](CC(=O)NCc1ccc(C)o1)C2`: -1.58% (inactive); for `O=C(NCc1cccnc1)c1cccc(-c2cc3ccccc3oc2=O)c1`: -9.13% (inactive).
Take `COc1ccc2oc(-c3cccc(NC(=O)CSc4ccc(Cl)cc4)c3)nc2c1`: the activation is 22.7% (inactive).
The same measure for `O=C(N[C@H](Cc1ccccc1)C(=O)N1CCCN(Cc2cccs2)CC1)[C@H]1O[C@@H](n2ccc(=O)[nH]c2=O)[C@H](O)[C@@H]1O`: 2.26% (inactive); for `Cc1ccc(S(=O)(=O)N2CCN(C(=O)COC(=O)c3c(C)cc(C)cc3C)CC2)c(C)c1`: -2.2% (inactive); for `O=C(Nc1ccc2c(c1)OCCO2)C1CCCC1`: -15.2% (inactive).
Then `Cc1cc(C(=O)COc2ccccc2Cl)c(C)n1C1CC1`, with -1.86% (inactive).
For `CN1CCN(c2ccc3c(c2)OC[C@H](Cc2ccccc2)NS3(=O)=O)CC1`, the activation is -3.42% (inactive).
Then `Cc1c(C(=O)N2CCCc3ccccc32)sc2nc(-c3ccccc3)cn12`, with 51.4% (active); and `CC1C(C)N(C(=O)CCl)c2ccccc2N1C(=O)CCl` (centres undefined), with -5.8% (inactive); and `COC(=O)Cc1nnn2c1[C@H](C)[C@@H](OC)c1cc(Br)ccc1-2`, with 2.78% (inactive).
On to `CN1CCCc2nc(-c3ccccc3)ccc21`, for which the activation was 28.7% (inactive).
For the compound `CCCNC(=O)C1(C)CCCN(Cc2cccc(C(F)(F)F)c2)C1` (centres undefined), the activation is -4.42% (inactive).
Then `CN1C(=O)C(Br)(Br)CC1c1cccnc1` (centres undefined), with 0.101% (inactive); and `Cc1cnc(NC(=O)c2ccc(Cl)nc2)s1`, with 29% (inactive).
`CCN(CC)C(=O)CSc1ncnc2c1cnn2-c1ccccc1`: the activation was 61.3% (active).
Then `Cc1nn(CC(=O)Nc2ccc(F)cc2)c(=O)c2ccccc12`, with -0.309% (inactive); and `CCOC(=O)[C@]12CCCC=C1N(CCC1=CCCCC1)C(=O)[C@H](CC(=O)NCCCCc1ccccc1)C2`, with -3.03% (inactive).
Then `CCOC(=O)N1CCN(C(=O)C[C@H]2C[C@@]3(C(=O)OC)C(=C[C@H](C4CCCC4)O[C@@H]3C)N(Cc3ccccc3)C2=O)CC1`, with -4.54% (inactive); and `CC(=O)Nc1ccc(C(=O)NNC(=O)CCCCC(=O)NNC(=O)c2ccc(NC(C)=O)cc2)cc1`, with 1.15% (inactive).
For `C=CCc1c(C)nc2cc(-c3ccccc3)[nH]n2c1=O`, the activation was 45.5% (active).
Regarding `COc1ccccc1Cc1c(-c2ccc(F)cc2)nc2ccc(C)cn12`, the activation is 13% (inactive).
Then `COc1ccc2c(c1)O/C(=C\c1ccccc1O)C2=O`, with 39.8% (active).
Then `COC(=O)C(C)Oc1ccc2c(c1)O/C(=C\c1cccc(Br)c1)C2=O` (centres undefined), with -0.1% (inactive).
The same measure for `Cc1ccc2nc(N3C(=O)C(O)=C(C(=O)c4ccco4)C3c3cccc(O)c3)sc2c1` (centres undefined): 8.29% (inactive).
With `CC(=O)Nc1ccc(C=CC(=O)c2ccc([N+](=O)[O-])cc2)cc1`, the activation was -6.15% (inactive).
Then `CCc1nc2c(OCCOc3ccccc3)cccn2c1N(C)C(=O)c1ccccc1F`, with -2.42% (inactive); and `CCOC(=O)c1ccc(NC(=S)Nc2cc(C)cc(C)n2)cc1`, with -1.38% (inactive).
